High-throughput results as filed in PubChem BioAssay.
FBW7 activator: activators of human E3 ligase FBW7 | Q969H0 | AlphaScreen FBW7–phospho-cyclin E peptide binding, activator screen | normalized activity (activation), % at 26.1 µM | actives 0.13% (n = 650,000); in the data active means normalized activity above about 1.9%;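 further: purified mutant Fbw7 with reduced substrate affinity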
TEAD-YAP block: TEAD-YAP interaction inhibition | HEK-TIYL cells, TEAD-Gal4/YAP UAS-luciferase luminescence | inhibition, % at 9.12 µM | actives 1.4% (n = 640,000) | AID 1259422; in the data active means inhibition above about 32%;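 further: 0% = median of test compound wells and 100% = reference inhibitor wells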
GPR151 ag: human GPR151 activation | Q8TDV0 | PathHunter beta-arrestin GPR151 cells, luminescence | activation, % at 11.2 µM | actives 1% (n = 650,000); in the data active means activation above about 4.9%;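 further: 0% = median of compound wells and 100% = cells with positive control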
MITF inh: inhibitors of human MITF; actives 0.91% (n = 650,000); AlphaScreen MITF homodimerization, bead proximity signal; inhibition, % at 2.6 µM; AID 1259374; O75030; in the data active means inhibition above about 50%;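 further: 0% = vehicle wells with protein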
GPR151 conf act: human GPR151 activation, confirmation screen; 6,700 tested, under 10 active; GPR151 PathHunter beta-arrestin cells, luminescence, 90 min; % of EA-reagent control over plate median; activation, % at 11.2 µM; shares compounds with GPR151 ag;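 active means mean percent activation across replicates above the confirmation screen cutoff of 4.91%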
GPR119 ag: activates human GPR119 in a GPR151 counter-screen. activation, % at 11.2 µM. actives 0.3% (n = 6,700). GPR119 PathHunter beta-arrestin cells, luminescence, 90 min; 0 = compound-well median, 100 = enzyme-acceptor control. AID 1508611. shares compounds with GPR151 ag;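 active means mean percent activation in the counterscreen above 29.09%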;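 further: counterscreen on off-target GPR119 to flag nonselective hits from the GPR151 activator screen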
Target sequence (Q8TDV5 whole entry, looked up): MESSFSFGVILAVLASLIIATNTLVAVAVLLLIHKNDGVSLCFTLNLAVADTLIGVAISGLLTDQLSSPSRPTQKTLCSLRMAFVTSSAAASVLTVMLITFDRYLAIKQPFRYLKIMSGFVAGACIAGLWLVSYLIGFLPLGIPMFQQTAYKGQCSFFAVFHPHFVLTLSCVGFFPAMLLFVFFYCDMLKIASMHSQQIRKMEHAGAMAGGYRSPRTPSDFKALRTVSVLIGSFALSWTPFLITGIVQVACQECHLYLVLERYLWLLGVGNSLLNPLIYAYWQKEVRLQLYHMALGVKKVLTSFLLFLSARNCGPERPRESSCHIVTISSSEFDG
Numbers without * were called inactive; / = no result given; ! = not active in a repeat. The list is not random: actives were taken first. Their share in the collection is about 3.4%.

SMILES | FBW7 activator | TEAD-YAP block | GPR151 ag | MITF inh | GPR151 conf act | GPR119 ag
COc1cccc(C(c2nnnn2C(C)C)N2CCN(c3ccccc3)CC2)c1OC (stereo unspecified) | 0 | 0 | 5.4* | 3 | 1 | 2
COCCN1CC(CNC(=O)c2cc(COc3ccc(F)cc3Cl)on2)CC1=O (stereo unspecified) | 0 | 2 | 9.8* | 7 | -1 | -10
O=C(c1c(F)cccc1Cl)N(c1ccc(F)cc1)C1C=CS(=O)(=O)C1 (stereo unspecified) | 0 | 5 | 7.2* | 1 | 0 | 6
CC(C)n1c2ccccc2c2nnc(SCC(=O)Nc3cccc(F)c3)nc21 | 0 | -6 | -1 | -10 | / | /
CNc1oc(-c2cccs2)nc1S(=O)(=O)c1ccccc1 | 0 | 1 | 5.1* | -4 | 0 | 11
COc1ccc(I)cc1S(=O)(=O)N1CCN(Cc2ccccc2)CC1 | 0 | 4 | 1 | 3 | / | /
O=C(Nc1ccc(O)c(C(=O)O)c1)c1ccc(Br)cc1 | 0 | 5 | -2 | 5 | / | /
O=C(Nc1cccnc1)c1ncoc1-c1ccc2ccccc2c1 | 0 | -17 | -1 | -24 | / | /
CCC(Sc1c[nH]c2ccccc12)C(=O)O (stereo unspecified) | 0 | -5 | 5.5* | -2 | 0 | 0
CCCCCCc1cc2c3c(c(=O)oc2cc1OCC(=O)O)CCC3 | 0 | 5 | 0 | 18 | / | /
COC(=O)c1ccc(NC(=O)C(C)NS(=O)(=O)c2cc(Cl)ccc2Cl)cc1 (stereo unspecified) | 0 | 3 | -1 | 6 | / | /
CC(C)(C)c1ccc(OCC(N)=O)c(Br)c1 | 0 | -14 | 5.9* | 11 | 1 | 11
CCN(CC)c1nc(Nc2ccccc2)nc(Nc2ccc(-n3ccnc3)cc2)n1 | 0 | -6 | 6.6* | 8 | 0 | 4
Cc1c(Cl)cccc1NC(=O)c1ccc(N2C(=O)c3ccccc3C2=O)cc1 | 0 | -8 | 7.0* | -6 | 1 | 3
O=C(CSc1ccc(Br)cc1)Nc1ccc([N+](=O)[O-])cc1 | 0 | 13 | 6.4* | 6 | 1 | -14
C/C(CC(=O)n1cnnc1)=N\Nc1ccccc1 | 1 | 6 | 0 | 14 | / | /
Cc1cc(C)c2c(N)c(C(=O)Nc3ccc(OC(C)C)cc3)sc2n1 | 0 | -1 | 1 | 12 | / | /
Cc1csc(S(=O)(=O)N2CCC(CO)(Cc3ccccc3Cl)CC2)c1 | 0 | -10 | 27* | -3 | -1 | -7
CCOC(=O)N1CCN(C(=S)Nc2cc(OC)ccc2OC)CC1 | 0 | 7 | 5.2* | 10 | 0 | 1
O=C(Nc1ccc2nccnc2c1)c1cccc2nccnc12 | 0 | -7 | 1 | 20 | / | /
COc1cccc(OC)c1Cn1nnc2c(=O)[nH]c(C(=O)Nc3ccccc3Cl)nc21 | 0 | -1 | 0 | 10 | / | /
COc1ccc(NS(=O)(=O)c2ccc(Br)c(C(=O)Nc3ccccc3)c2)cc1 | 0 | 0 | 6.2* | 3 | 0 | 12
Cc1sc(NC(=O)c2ccco2)c(C(c2cccnc2)N2CCOCC2)c1C (stereo unspecified) | 0 | 29 | -1 | 12 | / | /
C=C(C)COc1c(I)cc(C=O)cc1OC | 0 | 10 | 6.6* | 10 | 0 | -6
O=C1OC(c2ccc(Cl)cc2)=N/C1=C/c1cc2ccccc2nc1N1CCOCC1 | 0 | -1 | -1 | -7 | / | /
SMILES | FBW7 activator | TEAD-YAP block | GPR151 ag | MITF inh | GPR151 conf act | GPR119 ag
Cc1ccc(NC(=O)c2ccccc2NS(C)(=O)=O)cc1Cl | 0 | 10 | 1 | 19 | / | /
Cn1nccc1Nc1nc(C(=O)NCc2cccnc2)cs1 | 0 | -3 | 5.3* | -2 | -1 | -13
O=C(CSc1nnnn1-c1ccc(F)cc1)NCc1ccccc1C(=O)O | 0 | -1 | 10* | 16 | 0 | 2
CC(=O)C1C(c2ccc(F)cc2)C2C(C)=NN=C2CC1(C)O (stereo unspecified) | 0 | 9 | 1 | 12 | / | /
C=CCn1c(COc2cccc(C)c2C)n[nH]c1=S | 0 | 4 | 5.0* | 4 | 0 | 1
COc1cc(-c2cn[nH]c2)cc2c(=O)[nH]c(C3COc4ccc(C)cc4C3)nc12 (stereo unspecified) | 0 | 7 | 5.6* | 10 | -1 | -6
CCc1ccc(OC(=O)c2ccc(C(=O)Oc3ccc(CC)cc3)nc2)cc1 | 0 | 9 | 5.4* | -20 | 0 | -3
Cc1cc(NCc2nc3ccccc3[nH]2)nc(-c2ccc(C(=O)NC3CC3)cc2)n1 | 0 | -11 | 5.1* | 10 | 0 | 2
COc1ccc(-c2noc(CC(=O)Nc3cccc(C)n3)n2)cc1 | 0 | 2 | 5.5* | 4 | 1 | -8
Cc1sc2nc(C3CC3)nc(SCC(N)=O)c2c1C | 0 | 7 | 6.8* | 6 | 0 | 2
CC(C)C(NC(=O)CN(c1ccc(Br)cc1)S(C)(=O)=O)C(C)C | 0 | 3 | 1 | 3 | / | /
CN(C(=O)Cn1c(=O)n(C)c2ncccc21)C1CCCCC1 | 1 | -9 | 0 | 21 | / | /
CCC(=O)NC(c1cccs1)c1cc(Cl)c2cccnc2c1O (stereo unspecified) | -1 | 23 | 0 | 19 | / | /
c1ccc(-c2nc(NCCN3CCOCC3)c3ncn(-c4ccccc4)c3n2)cc1 | 0 | 28 | 0 | 16 | / | /
Cc1cc(OCC(=O)NN2CCOCC2)ccc1[N+](=O)[O-] | 0 | -4 | 5.0* | -10 | 0 | 5
Cc1ccccc1CN1CCN(Cc2cccc(OCCO)c2)CC1CCO (stereo unspecified) | 0 | 5 | 5.9* | 9 | 0 | 1
COC(=O)c1ccccc1S(=O)(=O)C1CCN(C(=O)Nc2ccc(F)cc2F)CC1 | 0 | -4 | 5.0* | 7 | -2 | -13
COc1ccc(C2(NC(C)=O)CCN(CCN3CCCCC3)CC2)cc1 | 0 | 6 | -1 | -3 | / | /
CCOc1ccccc1OCCCNC(C)(C)C | 0 | -4 | 2 | 30 | / | /
O=C(COC(=O)c1ccc2ccccc2n1)c1ccc(Cl)c(Cl)c1 | 0 | -3 | 5.6* | -9 | 0 | -3
COCCNC(=O)C1CCCCC1C(=O)O (stereo unspecified) | 0 | -3 | 0 | 8 | / | /
CC(C)c1cc(CNC(=O)c2cc(COc3ccc4ncccc4c3)on2)on1 | 0 | 18 | 0 | 12 | / | /
COc1ccc(-c2coc3cc(OC)ccc3c2=O)cc1 | 0 | 9 | -1 | -2 | / | /
N#Cc1ccccc1CN1CCC(Oc2cccc(-c3cccnc3)c2)CC1 | 0 | 8 | 5.2* | 1 | -1 | 7
